# Inconclusive results are not listed. The source made the active and inactive calls. Calls come from the whole dose curve; as a rule, active = well fitted cell-killing curve with a large enough effect; inconclusive = small, poorly fitted or top-dose-only effect, or effect the other way; inactive = flat fitted curve, though single readings scatter.
# Test system: C33A
# Test: Primary qHTS to identify gynecologic anti-cancer compounds using libraries of approved drugs and bioactive compounds (AID 1345084); note: nearly all actives have a fitted effect of over 55% in size
# Conditions: Gynecologic cancer cell panel viability, ATPlite luminescence, 48 h; series mostly up to 57.5 µM; activity change, negative = cytotoxicity: at the top concentration
# How it was run: (§1)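 Cells, 1,000 per well, were allowed to settle for 16 h at 37 C before compound addition. Five concentrations were tested for 48 h, and viability was read by ATPlite luminescence after 15 min at room temperature.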
# % is set by controls: 0 for no effect and ±100 for the full control effect; potency is the fitted concentration of half-maximal effect.
row,Compound,"activity change, negative = cytotoxicity"
1,C[C@]12CCC(=O)C=C1CC[C@@H]1[C@H]3CC[C@](C)(O)[C@@]3(C)CC[C@@H]12,-20.9% [at 116 µM] (inactive)
2,O=c1c(C2CC(c3ccc(-c4ccc(Br)cc4)cc3)Cc3ccccc32)c(O)sc2ccccc12 (stereo unspecified),-22.4% (inactive)
3,CC(C)(C)c1ccc(O)cc1,3.9% (inactive)
4,C[C@]12CC[C@H]3[C@@H](CC[C@@]45O[C@H]4C(O)=C(C#N)C[C@]35C)[C@H]1CC[C@H]2O,12.7% (inactive)
5,O=C1OC(CCN2CCCCC2)OC1(c1ccccc1)c1ccccc1 (stereo unspecified),-1.49% (inactive)
6,C[C@@H](N)[C@@H](O)c1ccccc1,-1.34% (inactive)

# Test system: CAOV3
# Test: as above
# Conditions: Gynecologic cancer cell panel viability, ATPlite luminescence, 48 h; series mostly up to 57.5 µM; activity change, negative = cytotoxicity: at the top concentration
# How it was run: as §1
row,Compound,"activity change, negative = cytotoxicity"
1,C[C@]12CCC(=O)C=C1CC[C@@H]1[C@H]3CC[C@](C)(O)[C@@]3(C)CC[C@@H]12,-12% [at 116 µM] (inactive)
2,CC(C)(C)c1ccc(O)cc1,17.3% (inactive)
3,C[C@]12CC[C@H]3[C@@H](CC[C@@]45O[C@H]4C(O)=C(C#N)C[C@]35C)[C@H]1CC[C@H]2O,-3.09% (inactive)
4,O=C1OC(CCN2CCCCC2)OC1(c1ccccc1)c1ccccc1 (stereo unspecified),4.76% (inactive)
5,C[C@@H](N)[C@@H](O)c1ccccc1,-5.79% (inactive)

# Test system: CASKI
# Test: as above
# Conditions: Gynecologic cancer cell panel viability, ATPlite luminescence, 48 h; series mostly up to 57.5 µM; activity change, negative = cytotoxicity: at the top concentration
# How it was run: as §1
row,Compound,"activity change, negative = cytotoxicity"
1,O=c1c(C2CC(c3ccc(-c4ccc(Br)cc4)cc3)Cc3ccccc32)c(O)sc2ccccc12 (stereo unspecified),6.13% (inactive)
2,CC(C)(C)c1ccc(O)cc1,2.36% (inactive)
3,C[C@]12CC[C@H]3[C@@H](CC[C@@]45O[C@H]4C(O)=C(C#N)C[C@]35C)[C@H]1CC[C@H]2O,1.35% (inactive)
4,O=C1OC(CCN2CCCCC2)OC1(c1ccccc1)c1ccccc1 (stereo unspecified),-0.437% (inactive)
5,C[C@@H](N)[C@@H](O)c1ccccc1,3.23% (inactive)

# Test system: Es-2
# Test: as above
# Conditions: Gynecologic cancer cell panel viability, ATPlite luminescence, 48 h; series mostly up to 57.5 µM; activity change, negative = cytotoxicity: at the top concentration
# How it was run: as §1
row,Compound,"activity change, negative = cytotoxicity"
1,C[C@]12CCC(=O)C=C1CC[C@@H]1[C@H]3CC[C@](C)(O)[C@@]3(C)CC[C@@H]12,-1.73% [at 116 µM] (inactive)
2,O=c1c(C2CC(c3ccc(-c4ccc(Br)cc4)cc3)Cc3ccccc32)c(O)sc2ccccc12 (stereo unspecified),10.3% (inactive)
3,CC(C)(C)c1ccc(O)cc1,10.2% (inactive)
4,C[C@]12CC[C@H]3[C@@H](CC[C@@]45O[C@H]4C(O)=C(C#N)C[C@]35C)[C@H]1CC[C@H]2O,-2.29% (inactive)
5,O=C1OC(CCN2CCCCC2)OC1(c1ccccc1)c1ccccc1 (stereo unspecified),-2.4% (inactive)
6,C[C@@H](N)[C@@H](O)c1ccccc1,13.9% (inactive)

# Test system: HeLa
# Test: as above
# Conditions: Gynecologic cancer cell panel viability, ATPlite luminescence, 48 h; series mostly up to 57.5 µM; activity change, negative = cytotoxicity: at the top concentration
# How it was run: as §1
Compound,Potency,"activity change, negative = cytotoxicity"
C[C@]12CCC(=O)C=C1CC[C@@H]1[C@H]3CC[C@](C)(O)[C@@]3(C)CC[C@@H]12,31.6 µM (active),
CC(C)(C)c1ccc(O)cc1,,1.99% (inactive)
C[C@]12CC[C@H]3[C@@H](CC[C@@]45O[C@H]4C(O)=C(C#N)C[C@]35C)[C@H]1CC[C@H]2O,,-16.7% (inactive)
O=C1OC(CCN2CCCCC2)OC1(c1ccccc1)c1ccccc1 (stereo unspecified),,-0.442% (inactive)
C[C@@H](N)[C@@H](O)c1ccccc1,,5.39% (inactive)

# Test system: Hek293T
# Test: as above
# Conditions: Gynecologic cancer cell panel viability, ATPlite luminescence, 48 h, control line for the selectivity index; series mostly up to 57.5 µM; activity change, negative = cytotoxicity: at the top concentration
# How it was run: as §1
row,Compound,"activity change, negative = cytotoxicity"
1,O=c1c(C2CC(c3ccc(-c4ccc(Br)cc4)cc3)Cc3ccccc32)c(O)sc2ccccc12 (stereo unspecified),-23.2% (inactive)
2,CC(C)(C)c1ccc(O)cc1,1.93% (inactive)
3,C[C@]12CC[C@H]3[C@@H](CC[C@@]45O[C@H]4C(O)=C(C#N)C[C@]35C)[C@H]1CC[C@H]2O,-2.03% (inactive)
4,O=C1OC(CCN2CCCCC2)OC1(c1ccccc1)c1ccccc1 (stereo unspecified),5.32% (inactive)
5,C[C@@H](N)[C@@H](O)c1ccccc1,0.895% (inactive)

# Test system: JEG-3
# Test: as above
# Conditions: Gynecologic cancer cell panel viability, ATPlite luminescence, 48 h; series mostly up to 57.5 µM; activity change, negative = cytotoxicity: at the top concentration
# How it was run: as §1
row,Compound,"activity change, negative = cytotoxicity"
1,C[C@]12CCC(=O)C=C1CC[C@@H]1[C@H]3CC[C@](C)(O)[C@@]3(C)CC[C@@H]12,-8.71% [at 116 µM] (inactive)
2,CC(C)(C)c1ccc(O)cc1,4.62% (inactive)
3,C[C@]12CC[C@H]3[C@@H](CC[C@@]45O[C@H]4C(O)=C(C#N)C[C@]35C)[C@H]1CC[C@H]2O,-17% (inactive)
4,O=C1OC(CCN2CCCCC2)OC1(c1ccccc1)c1ccccc1 (stereo unspecified),-0.0327% (inactive)
5,C[C@@H](N)[C@@H](O)c1ccccc1,-16% (inactive)

# Test system: OV90
# Test: as above
# Conditions: Gynecologic cancer cell panel viability, ATPlite luminescence, 48 h; series mostly up to 57.5 µM; activity change, negative = cytotoxicity: at the top concentration
# How it was run: as §1
row,Compound,"activity change, negative = cytotoxicity"
1,CC(C)(C)c1ccc(O)cc1,17.3% (inactive)
2,C[C@]12CC[C@H]3[C@@H](CC[C@@]45O[C@H]4C(O)=C(C#N)C[C@]35C)[C@H]1CC[C@H]2O,-20.1% (inactive)
3,O=C1OC(CCN2CCCCC2)OC1(c1ccccc1)c1ccccc1 (stereo unspecified),8.81% (inactive)
4,C[C@@H](N)[C@@H](O)c1ccccc1,4.03% (inactive)
